Reference: PubChem BioAssay (NCI)
Values joined by “and” are separate entries in the source; they are usually repeats but may differ in a detail not shown here. Equal entries are not always repeated. About 79,000 compounds went through this panel and 15% of them were active in at least one assay; those are over-represented in the sample as a whole. Rule as the data show it: active = growth inhibition above about 70%; inactive = the rest.

Columns and labels:
[1] = NCI Yeast Anticancer Drug Screen. Data for the rad50 strain (AID 155);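 also: 0% = growth of vehicle-only cultures of the same strain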; details: S. cerevisiae rad50 strain growth inhibition; at 50.0 µM; hits give high values
Procedure, shortened: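 Compounds were tested on a yeast strain with an engineered DNA damage repair alteration; the reported value is growth inhibition normalised to vehicle treatment.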

[2] = NCI Yeast Anticancer Drug Screen. Data for the mec2-1 strain (AID 157); details: S. cerevisiae mec2-1 strain, at 50.0 µM, hits give high values
Procedure, shortened: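 Yeast mec2-1 mutant treated with compound. Readout: growth inhibition vs vehicle controls.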

[3] = NCI Yeast Anticancer Drug Screen. Data for the sgs1 mgt1 strain (AID 161);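 also: 0% = growth of cultures given vehicle only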; details: S. cerevisiae sgs1 mgt1 strain, at 50.0 µM, hits give high values
Procedure, shortened: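 Mutant yeast exposed to compound; growth scored against vehicle-only wells.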

[4] = NCI Yeast Anticancer Drug Screen. Data for the cln2 rad14 strain (AID 165);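 also: 0% = growth equal to vehicle treated cultures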; details: S. cerevisiae cln2 rad14 strain, at 50.0 µM, hits give high values
Procedure, shortened: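 cln2 rad14 yeast strain; compound exposure; growth inhibition read vs vehicle controls.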

[5] = NCI Yeast Anticancer Drug Screen. Data for the bub3 strain (AID 167); details: S. cerevisiae bub3 mutant strain, at 50.0 µM, hits give high values
Procedure, shortened: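 Growth of a checkpoint-deficient yeast mutant is measured after compound exposure. Values represent inhibition relative to vehicle.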

[6] = NCI Yeast Anticancer Drug Screen. Data for the mlh1 rad18 strain (AID 175); details: S. cerevisiae mlh1 rad18 strain growth inhibition; at 50.0 µM; hits give high values
Procedure, shortened: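 Yeast w/ defined DNA-repair lesions; compound exposure; growth vs vehicle controls → % inhibition.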

Measured: growth inhibition

CCCCCCCCCC[C@@H](O)[C@@H]1CC[C@@H]([C@@H]2CC[C@@H]([C@@H](O)CCCCCCCCCC[C@H](O)CC3=CC(C)OC3=O)O2)O1 (some centres not stated)
inactive: [1] -3.45% | [2] -0.4% | [3] 18.8% | [4] 31% | [5] -11.7% | [6] -21.9%

O=C([O-])C[SH2+].[Co+3].[NH-]CC[NH-].[NH-]CC[NH-].[O-][Cl+3]([O-])([O-])O
inactive: [1] 7.4% | [2] 20.1% | [3] 14.3% | [4] -16.6% | [5] 17.4% | [6] 20.4%

CN(C)c1cc(C(C)(C)C)nc(C(C)(C)C)c1
inactive: [1] 7.65% and 3% | [2] -1.1% and -1.8% | [3] 8.6% and 5.1% | [4] 1.25% and -5.95% | [5] 0.3% and -4.75% | [6] 9.05% and 10.4%

O=C1NC(=O)C2(O)NC(=O)NC2(O)N1 (configuration not stated)
inactive: [1] -27.1% | [2] -9.5% | [3] 3.15% | [4] -10.8% | [5] -22.4% | [6] 18.1%

O=C(Cc1ccccc1)Oc1ccc2c(-c3ccccc3)c(C(=O)Nc3ccc(Cl)cc3)c(=O)oc2c1
inactive: [1] 6.75% | [2] 5.2% | [3] 2.2% | [4] 2.6% | [5] -23.4% | [6] 12.8%

CC(C)CCCCCc1ccc(OCCOc2ccc(C(=O)Nc3ccc(S(=O)(=O)F)cc3[N+](=O)[O-])cc2)cc1
inactive: [1] 42.1% | [2] -8.75% | [3] 26.2% | [4] -11.7% | [5] 0.5% | [6] 9.85%

O=NN1CCCC1C(=O)O (configuration not stated)
inactive: [1] -10.8% and 0.75% | [2] -16.6% and -11.8% | [3] -14.2% and -12% | [4] 10.1% and 3.9% | [5] 3.45% and 1.65% | [6] -14% and -2.15%

CC(=O)c1ccc(N2CCNCC2)cc1
inactive: [1] -27.6% | [2] -49.8% | [3] -3.95% | [4] 16.6% | [5] -14.2% | [6] -22.1%

CC1C/C(=C\N=[N+]=[N-])C(=O)O1 (configuration not stated)
inactive: [1] -11.4% | [2] 14.7% | [3] 6% | [4] -4.9% | [5] 12.4% | [6] -0.05%

COc1cccc(/C=N/[N-]C(=O)c2ccncc2)c1[O-].[Ni+2].[OH3+]
inactive: [1] -14.6% | [2] -4.05% | [3] -12.1% | [4] 18.1% | [5] -12.2% | [6] -14.2%

Clc1cccc2c(N3CC3)cnnc12
inactive: [1] 17.6% | [2] -1.3% | [3] -13.3% | [4] 1.4% | [5] -16.6% | [6] -2.55%

COc1ccc2c3c1OC1C4(OC)CCC5(c6c(O)ccc(O)c64)C(C2)N(C)CCC315 (configuration not stated)
inactive: [1] 5.75% | [2] 4% | [3] 7.2% | [4] 13.3% | [5] -6.4% | [6] 4.15%

C/C=C/CC1(c2ccccc2)C(=O)NC(=S)NC1=O
inactive: [1] 10.2% | [2] -15% | [3] 6.3% | [4] -42.3% | [5] -6% | [6] 5.9%

Cn1nc(-c2ccc(S(=O)(=O)F)cc2)s/c1=N/NC(=O)c1ccccc1
inactive: [1] 4% | [2] 2% | [3] 19.8% | [4] 23.4% | [5] 18.6% | [6] 3.65%

Cn1cccc1-c1cccnc1
inactive: [1] -23.8% and -4.7% | [2] -34.6% and -4.95% | [3] -4.8% and -7.45% | [4] 10.7% and 0.7% | [5] -19.3% and 0.05% | [6] -12.7% and -9.15%

[Cl][Ni][Cl].[NH-]C1CCCCC1[NH-].[NH-]C1CCCCC1[NH-] (configuration not stated)
inactive: [1] -22.9% | [2] -6.45% | [3] 0.85% | [4] -18.6% | [5] 11.8% | [6] -1.85%

O=C(Cl)OCCOCCOC(=O)Cl
inactive: [1] -4.35% | [2] -6.1% | [3] 6.95% | [4] -28.1% | [5] -3.15% | [6] -4.4%

ClC1CC2OC(Cl)CC2O1 (configuration not stated)
inactive: [1] 5.2% | [2] 1.05% | [3] -19.1% | [4] -20.9% | [5] 0.4% | [6] 1.15%

O=C1NC(=O)C(Br)C(=O)N1 (tested in a mixture with another compound)
inactive: [1] -8.5% | [2] 8.95% | [3] 0.5% | [4] -19.6% | [5] -1.95% | [6] -0.3%

CCOP(=O)(OCC)C(C)(CC)/N=C(\N)NC#N (configuration not stated)
inactive: [1] -4.8% | [2] -36.9% | [3] -8.85% | [4] 12% | [5] 15% | [6] -18.1%

CC(C)CC(N)C(=O)O (configuration not stated)
inactive: [1] -6% and -19.2% | [2] -4.8% and 9.15% | [3] -3.25% and -31.2% | [4] -11.1% and -34% | [5] 5.7% and -8.45% | [6] 6.15% and -40.9%

CS(=O)(=O)Cl
inactive: [1] 7.65% | [2] -26.9% | [3] 16.4% | [4] 13.1% | [5] -4.85% | [6] 0%

COP(=O)(OC)OC1C(=O)NC(=O)NC1=O
inactive: [1] 12.3% | [2] 0.25% | [3] -4.15% | [4] 14.2% | [5] 7.2% | [6] 17.9%

CCC1(Sc2ncnc3c2ncn3C2OC(CO)C(O)C2O)C(=O)NC(=O)NC1=O (configuration not stated)
inactive: [1] 4.5% | [2] 2.7% | [3] -7.95% | [4] 16.9% | [5] -6.05% | [6] -7.2%

N#CS.[Cr+3].[NH-]CC[NH-].[NH-]CC[NH-].[NH-]CC[NH-]
inactive: [1] 14.8% | [2] -0.5% | [3] 10.2% | [4] 12.8% | [5] -2.75% | [6] 5.05%

OCC12COCN1COC2
inactive: [1] 8.4% | [2] -15.9% | [3] -23.6% | [4] -14% | [5] -0.4% | [6] -31.9%

C[C@]12CCNC(=O)C=C1CC[C@@H]1C2CC[C@@]2(C)C1CC[C@@H]2OC(=O)COc1ccc(N(CCCl)CCCl)cc1 (some centres not stated)
inactive: [1] 24.4% | [2] 25.1% | [3] 21.6% | [4] 60% | [5] 35.8% | [6] -26.1%

O=C(C1CO1)C(Cl)(Cl)Cl (configuration not stated)
inactive: [1] -3.95% | [2] -6.85% | [3] 3.8% | [4] -8.2% | [5] -15.2% | [6] -2.35%

CC(Cl)(Cl)[N+](=O)[O-]
inactive: [1] 33.7% | [2] -22.5% | [3] -8.05% | [4] -60.1% | [5] -10.2% | [6] 21.1%

Cc1coc2c1CCC(C)C2 (configuration not stated)
inactive: [1] -6.65% | [2] -24.8% | [3] -5.5% | [4] 1.55% | [5] 1.65% | [6] -5.9%

Cn1c(=O)n(C2(C)C[Se]C2)c2ccccc21
inactive: [1] -11.5% | [2] -15.7% | [3] -16.8% | [4] -15.4% | [5] -13.7% | [6] -22.5%

COc1ccc(CC#N)cc1
inactive: [1] -51.1% | [2] -5.25% | [3] 19.4% | [4] -35% | [5] 1.4% | [6] 15.2%

O=S1(N2CC2)=NP(N2CC2)(N2CC2)=NP(N2CC2)(N2CC2)=N1 (configuration not stated)
inactive: [1] -20.9% | [2] -22.5% | [3] -16.8% | [4] 11.2% | [5] -33% | [6] -67.1%

COC(=O)C1C2CC3c4c(c5ccc(OC)cc5n4[N+](=O)[O-])CCN3CC2CC(OC(=O)c2cc(OC)c(OC)c(OC)c2)C1OC (configuration not stated)
inactive: [1] -14% | [2] -50.5% | [3] -34.4% | [4] -17.9% | [5] -22.2% | [6] -3.9%

NC(=O)Cc1nn[nH]n1
inactive: [1] -16.4% | [2] -13.8% | [3] -27.1% | [4] 5.95% | [5] -7.35% | [6] -21.9%

NCCCNCCCN
inactive: [1] 5.2% | [2] -3.1% | [3] -3.95% | [4] -4.3% | [5] 7.85% | [6] -11.7%

CCOC(=O)/C=C1\Nc2ccccc2C(c2ccccc2)=NC1OC(C)=O (configuration not stated)
inactive: [1] 39.1% | [2] -20.6% | [3] 22.6% | [4] 23.6% | [5] -13.7% | [6] -9%
